Test [1] relates to Plasmodium falciparum Sir2 (PF13_0152, Sir2A). Briefly: Plasmodium falciparum Sir2A binding compounds – biochemical, small-molecule microarray, 635 nm fluorescence, primary screen (AID 1098).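 Note: score merges spot fluorescence intensity with its signal-to-noise ratio.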 As to conditions: fluorescence 635 nm, higher = more signal.
Test [2] is described as follows: probe aDKK1 binding to arrayed compounds – biochemical, biotinylated probe, 635/667 nm fluorescence, primary screen (AID 1099).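 Note: score merges 667nm spot fluorescence with signal to noise across triplicate slides.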 As to conditions: small-molecule microarray, higher = more signal.
A short description of test [3]: probe aCHRDL2 binding to arrayed compounds – biochemical, biotinylated probe, 635/667 nm fluorescence, primary screen (AID 1100). To be noted: small-molecule microarray, higher = more signal.
The nature of test [4]: change in splice reporter luminescence, either direction, cell-based, HEK293, spliceosome inhibition project, primary screen (AID 1101).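 Note: HEK293 cells carrying a splicing-competent luciferase reporter gene; test concentration not given here.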 As to conditions: HEK293 splicing luciferase reporter, 24 h, higher = more signal, called active from +8 up or from −8 down. A general note: In a reporter assay the amount or activity of a reporter protein is the signal.
In test [5] the target is Fibroblast growth factor 10 (Homo sapiens) (UniProt O15520). Description: compounds binding fibroblast growth factor 10 – biochemical, small-molecule microarray, 635 nm fluorescence, primary screen (AID 1102). As to conditions: FGF10 binding, fluorescence 635 nm, higher = more signal.
Chain of Fibroblast growth factor 10 (Homo sapiens) (O15520 whole entry, looked up): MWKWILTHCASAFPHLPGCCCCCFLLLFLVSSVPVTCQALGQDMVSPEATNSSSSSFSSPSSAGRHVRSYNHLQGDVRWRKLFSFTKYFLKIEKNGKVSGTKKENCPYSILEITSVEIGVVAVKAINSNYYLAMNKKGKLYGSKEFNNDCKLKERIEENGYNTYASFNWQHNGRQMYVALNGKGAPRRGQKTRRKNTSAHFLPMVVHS
For test [6], the system named is glycogen synthase kinase-3 (GSK3A per assay name; protocol says GSK3B). Briefly: compounds binding glycogen synthase kinase-3 – biochemical, small-molecule microarray, 635 nm fluorescence, GSK3A, primary screen (AID 1103). Note: the record names both GSK3A and GSK3B. To be noted: fluorescence 635 nm, higher = more signal.
Test [7] has as its target Epidermal growth factor receptor (Homo sapiens) (UniProt P00533). Briefly: compounds binding epidermal growth factor receptor – biochemical, small-molecule microarray, 635 nm fluorescence, primary screen (AID 1104).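 Note: score merges 667 nm emission intensity with spot signal to noise over triplicate slides.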 As to conditions: EGFR binding, higher = more signal.
The target of test [8] is Follistatin-related protein 3 (Homo sapiens) (UniProt O95633). Description: compounds binding follistatin-related protein 3 – biochemical, small-molecule microarray, 635 nm fluorescence, primary screen (AID 1105).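 Note: score merges emission near 667 nm and signal to noise per printed spot across three slides.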 As to conditions: FSTL3 binding, higher = more signal.
Chain of Follistatin-related protein 3 (Homo sapiens) (O95633 whole entry, looked up): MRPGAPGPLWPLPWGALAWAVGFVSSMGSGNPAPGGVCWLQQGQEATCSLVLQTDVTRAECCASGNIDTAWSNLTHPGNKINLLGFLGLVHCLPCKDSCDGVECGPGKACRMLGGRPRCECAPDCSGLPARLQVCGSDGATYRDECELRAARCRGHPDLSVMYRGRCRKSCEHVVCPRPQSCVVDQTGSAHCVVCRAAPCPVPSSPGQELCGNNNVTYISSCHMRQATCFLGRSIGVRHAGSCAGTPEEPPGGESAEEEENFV
Test [9] deals with Dickkopf-related protein 1 (Homo sapiens) (UniProt O94907). Description: small molecules binding DKK1 protein – biochemical, small-molecule microarray, 635 nm fluorescence scan, primary screen (AID 1106).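 Note: score merges emission near 667 nm with signal to noise over three replicate slides.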 As to conditions: higher = more signal.
Chain of Dickkopf-related protein 1 (Homo sapiens) (O94907 whole entry, looked up): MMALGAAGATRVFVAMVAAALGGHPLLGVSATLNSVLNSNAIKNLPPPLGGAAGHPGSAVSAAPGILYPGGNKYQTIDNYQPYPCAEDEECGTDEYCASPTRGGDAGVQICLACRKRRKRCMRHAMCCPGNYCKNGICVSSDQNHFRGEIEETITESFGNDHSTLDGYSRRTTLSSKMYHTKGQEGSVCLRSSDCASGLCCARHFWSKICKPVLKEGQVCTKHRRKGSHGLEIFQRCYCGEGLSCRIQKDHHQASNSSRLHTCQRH
Test [10] has as its system Inhibin beta A chain (activin A). Briefly: small molecules binding activin A – biochemical, small-molecule microarray, 635 nm fluorescence scan, primary screen (AID 1107).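 Note: mouse activin A protein probed at 4.33 µg/mL on printed slides; score merges bound-protein fluorescence near 667 nm with spot signal-to-noise.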 As to conditions: INHBA, higher = more signal.
Test [11] has as its system Human papillomavirus type 1a protein E7 (residues 44-93). Description: small molecules binding HPV E7 44-93 – biochemical, small-molecule microarray, residues 44-93, 635 nm fluorescence, primary screen (AID 1108).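 Note: E7 fragment applied at 1 µg/mL in TBST for 1 h at 4 C; score combines spot fluorescence with its signal to noise ratio.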 As to conditions: fluorescence 635 nm, higher = more signal.
Test [12] in a line: hepatitis C replication reporter changes, two-sided – Huh7 cells, luciferase reporter, HCV replication inhibitor project, primary screen (AID 1109).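 Note: huh7 hepatoma cells harbouring a luciferase neomycin HCV replicon reporter; luciferase luminescence as measure of HCV replicon replication; test concentration not given here.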 To be noted: Huh7 HCV replicon luciferase reporter, 48 h; higher = more signal.
The target of test [13] is Left-right determination factor 2 (Homo sapiens) (UniProt O00292). Briefly: small molecules binding LEFTY2 protein – biochemical, small-molecule microarray, 635 nm fluorescence scan, primary screen (AID 1110). To be noted: higher = more signal.
Chain of Left-right determination factor 2 (Homo sapiens) (O00292 whole entry, looked up): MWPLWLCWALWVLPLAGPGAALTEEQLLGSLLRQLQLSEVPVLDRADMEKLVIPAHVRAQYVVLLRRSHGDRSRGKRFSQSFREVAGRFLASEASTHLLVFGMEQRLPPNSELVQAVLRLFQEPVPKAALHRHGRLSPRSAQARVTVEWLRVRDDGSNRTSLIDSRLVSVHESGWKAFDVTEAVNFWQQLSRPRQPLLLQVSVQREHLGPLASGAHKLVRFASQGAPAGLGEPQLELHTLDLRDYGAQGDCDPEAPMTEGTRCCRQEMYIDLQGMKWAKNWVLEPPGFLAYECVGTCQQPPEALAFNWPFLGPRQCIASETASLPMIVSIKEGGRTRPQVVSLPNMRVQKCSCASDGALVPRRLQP
The target of test [14] is Calmodulin-1 (Homo sapiens) (UniProt P0DP23). Briefly: small molecules binding calmodulin-1 with EGTA – biochemical, small-molecule microarray, Cy5-labelled CALM1, profiling panel (AID 1111).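 Note: labelled calmodulin applied in Tris saline Tween buffer holding calcium plus EGTA and DTT.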 As to conditions: Cy5-CALM1 binding fluorescence, higher = more signal.
Test [15] has the same target. Description: small molecules binding Ca-loaded calmodulin-1 – biochemical, small-molecule microarray, Cy5-labelled CALM1, plus calcium, artefact control for SMM control-protein annotation, profiling panel (AID 1112).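 Note: score merges spot fluorescence with signal to noise from triplicate slides.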 As to conditions: Cy5-CALM1 binding fluorescence, higher = more signal.
Test [16] in a line: probe aWnt5a binding to arrayed compounds – biochemical, biotinylated probe, 635/667 nm fluorescence, primary screen (AID 1113).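 Note: score merges 667 nm fluorescence intensity with signal-to-noise per printed feature.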 To be noted: small-molecule microarray, higher = more signal.
Test [17] in a line: probe aShh binding to arrayed compounds – biochemical, biotinylated probe, 635/667 nm fluorescence, primary screen (AID 1114).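 Note: probe is biotin-labelled aShh protein from a stem cell growth factor screen; measures binding of labelled protein to compounds printed on the slide; score merges feature fluorescence at 667 nm with signal-to-noise.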 To be noted: small-molecule microarray, higher = more signal.
The nature of test [18]: probe aNog binding to arrayed compounds – biochemical, biotinylated probe, 635/667 nm fluorescence, primary screen (AID 1115).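 Note: probe is biotinylated aNog protein used at 0.15 µg/mL for 1 h at 4 C; z-score combines 667 nm fluorescence of each spot with its signal to noise.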 To be noted: small-molecule microarray, higher = more signal.
Test [19] has as its target Torsin-1A-interacting protein 1 (Homo sapiens) (UniProt Q5JTV8). Briefly: compound microarray binding of lysate hLAP1 – cell lysate, small-molecule microarray, COS7 lysate, 635/667 nm fluorescence, primary screen (AID 1116). To be noted: 635 nm fluorescence, higher = more signal.
In test [20] the target is Alpha-bungarotoxin (Bungarus multicinctus) (UniProt P60615). Description: compounds binding labelled alpha-BTX control protein – biochemical, small-molecule microarray, Alexa647 label, 635/667 nm fluorescence, artefact control for SMM control protein annotation, profiling panel (AID 1117). As to conditions: alpha-BTX-A647 binding fluorescence, higher = more signal.
Chain of Alpha-bungarotoxin (Bungarus multicinctus) (P60615 whole entry, looked up): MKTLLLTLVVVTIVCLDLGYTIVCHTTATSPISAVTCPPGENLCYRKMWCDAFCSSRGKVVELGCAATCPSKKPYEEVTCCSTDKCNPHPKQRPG

Activity calls are given as the source filed them.

Chain of Torsin-1A-interacting protein 1 (Homo sapiens) (Q5JTV8 whole entry, looked up): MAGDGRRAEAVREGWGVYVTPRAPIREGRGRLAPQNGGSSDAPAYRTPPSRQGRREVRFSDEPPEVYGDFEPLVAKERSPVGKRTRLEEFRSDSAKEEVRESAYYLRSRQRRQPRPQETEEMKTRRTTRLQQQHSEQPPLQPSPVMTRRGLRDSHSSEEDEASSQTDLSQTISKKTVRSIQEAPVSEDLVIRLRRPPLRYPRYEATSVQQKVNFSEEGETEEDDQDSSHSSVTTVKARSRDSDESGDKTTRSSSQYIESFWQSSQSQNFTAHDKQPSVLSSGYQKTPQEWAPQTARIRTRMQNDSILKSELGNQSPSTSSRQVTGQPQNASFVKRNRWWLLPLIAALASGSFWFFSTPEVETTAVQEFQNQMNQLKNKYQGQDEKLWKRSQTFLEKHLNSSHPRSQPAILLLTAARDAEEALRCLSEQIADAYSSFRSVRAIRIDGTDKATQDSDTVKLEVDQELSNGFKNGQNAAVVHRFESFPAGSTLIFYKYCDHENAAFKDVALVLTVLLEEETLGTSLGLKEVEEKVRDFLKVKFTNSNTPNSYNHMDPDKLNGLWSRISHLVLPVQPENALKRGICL
Chain of Epidermal growth factor receptor (Homo sapiens) (P00533 whole entry, looked up): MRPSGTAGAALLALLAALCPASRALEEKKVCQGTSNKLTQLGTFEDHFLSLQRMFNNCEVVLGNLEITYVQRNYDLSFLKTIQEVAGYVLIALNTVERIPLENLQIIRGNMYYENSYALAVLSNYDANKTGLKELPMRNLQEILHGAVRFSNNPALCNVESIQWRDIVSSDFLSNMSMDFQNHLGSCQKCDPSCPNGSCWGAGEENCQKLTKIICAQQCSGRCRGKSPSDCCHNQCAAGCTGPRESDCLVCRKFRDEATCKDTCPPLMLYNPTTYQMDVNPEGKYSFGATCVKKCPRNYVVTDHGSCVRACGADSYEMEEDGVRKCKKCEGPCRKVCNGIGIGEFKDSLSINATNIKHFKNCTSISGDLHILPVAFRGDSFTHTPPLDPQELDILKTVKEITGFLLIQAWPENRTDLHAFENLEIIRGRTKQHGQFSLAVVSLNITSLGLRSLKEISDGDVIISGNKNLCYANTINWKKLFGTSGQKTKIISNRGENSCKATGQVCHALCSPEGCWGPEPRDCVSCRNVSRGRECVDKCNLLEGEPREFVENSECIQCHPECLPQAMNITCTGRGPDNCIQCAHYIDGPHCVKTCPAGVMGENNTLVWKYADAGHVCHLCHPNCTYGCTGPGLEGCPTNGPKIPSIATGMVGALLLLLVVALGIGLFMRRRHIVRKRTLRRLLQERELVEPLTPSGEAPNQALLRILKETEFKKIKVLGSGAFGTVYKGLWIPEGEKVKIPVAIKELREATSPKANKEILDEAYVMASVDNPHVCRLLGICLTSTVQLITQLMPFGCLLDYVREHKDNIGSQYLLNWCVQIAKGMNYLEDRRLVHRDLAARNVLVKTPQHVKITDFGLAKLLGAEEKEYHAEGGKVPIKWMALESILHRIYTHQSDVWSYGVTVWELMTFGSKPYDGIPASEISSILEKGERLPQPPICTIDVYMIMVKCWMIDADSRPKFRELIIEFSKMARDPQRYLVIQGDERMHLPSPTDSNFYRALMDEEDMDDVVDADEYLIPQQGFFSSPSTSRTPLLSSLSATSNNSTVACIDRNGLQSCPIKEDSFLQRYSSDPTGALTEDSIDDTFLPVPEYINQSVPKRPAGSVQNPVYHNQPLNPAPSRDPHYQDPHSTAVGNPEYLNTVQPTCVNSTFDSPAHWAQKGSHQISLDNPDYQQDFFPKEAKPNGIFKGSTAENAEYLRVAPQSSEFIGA

`CCOC(=O)C[C@H]1[C@H](OC(=O)c2ccc(C(=O)c3ccccc3)cc2)[C@@H](NC(=O)Cc2ccc(OC)cc2)c2cc(OCCCO)ccc2N1C(=O)Cc1ccc(OC)cc1`: the composite z-score in test [1] was 0.276; in test [2] it was 0.676; in test [3] it was 0.949; in test [5], 0.371; in test [6], 0.283; in test [7] it was -0.137. The composite z-score was 0.321 in [8]; -0.177 in test [9]; 0.962 in test [10]; 1.06 in test [11]; 0.39 in test [13]; 1.31 in test [14]. Further, the composite z-score in test [15] was 0.655; in test [16], -0.0643; in test [17], -0.156; in test [18] it was 1.1; in test [19], 0.743; in test [20], 0.978. Further, the z-score is -1.52 (inactive) in test [4] and -1.06 in [12].

Regarding `NCCCCCNC(=O)[C@H]1C[C@H]2C(=O)NCC(=O)N2[C@H]1c1ccc(O)cc1`, the composite z-score in test [1] is 1.02; in [2], 0.154; in test [3], 0.212; in test [5], 1.37; in test [6] it was 1.31; in [7], 0.383. Moreover, the composite z-score in [8] stood at 1.07; in test [9], 1.74; in test [10], 0.324; in test [11] it was 0.861; in test [13] it was 1.49; in [14] it was 1.53. In addition, the composite z-score in [15] was 0.954; in [16] it was -0.0981; in [17] it was -0.206; in [18] it was -0.216; in test [19], 0.712; in test [20], 2.71. Also, the z-score was -0.25 (inactive) in [4] and 0.245 in test [12].

Regarding `COc1ccc([Si](C)(C)[C@H]2[C@H](CC(=O)N(CCO)Cc3ccccc3)O[C@@]3(C(=O)N(Cc4ccc(N5CCOC5=O)cc4)c4ccccc43)[C@@H]2C)cc1`, the composite z-score in test [1] is 0.614; in test [2], 0.0402; in [3], 0.32; in test [5] it was 0.286; in test [6] it was -0.137; in test [7], 0.109. The composite z-score in [8] is 0.276; in test [9], 0.512; in [10], 0.6; in test [11], 0.162; in test [13] it was 0.23; in test [14] it was 0.228. Further, the composite z-score in test [15] is 0.342; in test [16], -0.0944; in [17], 0.493; in [18], 0.473; in [19], 0.639; in test [20] it was 1.02. For the same compound, the z-score was -1.56 (inactive) in [4] and -2.94 in test [12].

Consider `COC(=O)C(CC#Cc1ccc2c(c1)[C@]1(C(=O)N2)[C@H](c2ccccc2OCCO)N2[C@H](c3ccccc3)[C@H](c3ccccc3)OC(=O)[C@H]2[C@@H]1C(=O)N1CCCCCCC1)C(=O)OC`, for which the composite z-score is 2.12 in test [1]; 3.07 in test [2]; 1.7 in [3]; 1.55 in test [5]; 1.47 in test [6]; 1.91 in test [7]. Moreover, the composite z-score in [8] was determined as 1.77; in test [9], 2.52; in [10] it was 1.79; in test [11], 1.48; in test [13], 1.73; in [14], 3.07. For the same compound, the composite z-score in [15] amounted to 1.76; in [16] it was 1.46; in [17], 2.72; in test [18], 3.54; in test [19] it was 5.82; in test [20], 3.89. For the same compound, the z-score in test [4] was -1.09 (inactive); in [12], -1.95.

In the case of `COc1ccc(CCNC(=O)[C@@]2(Sc3ccc(C)cc3)CC(=O)N(Cc3ccccc3)[C@@H]2c2ccc(CO)cc2I)cc1`, the composite z-score was 1.16 in [1]; -0.0607 in test [2]; 0.566 in [3]; -0.553 in test [5]; -0.407 in test [6]; -0.46 in [7]. Also, the composite z-score in test [8] was 0.149; in test [9] it was 0.0928; in [10] it was 0.761; in test [11], 0.152; in test [13], -1.46; in test [14], -0.615. Further, the composite z-score in [15] was -0.0032; in test [16], -0.17; in test [17], -0.596; in test [18], 0.0805; in test [19] it was -0.72; in test [20] it was 0.672. In addition, the values for the z-score in test [4] and in test [12] were -1.24 (inactive) and -2.18, respectively.

Turning to `C=C(/C(=C/C[C@H](OC(C)=O)c1cccc(OCCO)c1)c1cc(C(=O)OC)ccc1OC)C(C)C`, the composite z-score is 0.86 in [1]; -0.0559 in [2]; 0.132 in test [3]; 0.306 in [5]; -0.116 in test [6]; -0.805 in test [7]. Also, the composite z-score in [8] is -0.948; in test [9], -0.316; in test [10], 0.576; in [11], -0.0954; in [13] it was -0.516; in test [14] it was -1. In addition, the composite z-score is -0.551 in test [15]; -0.124 in test [16]; -0.0337 in [17]; 0.209 in [18]; 0.19 in test [19]; -1.33 in [20]. Also, the z-score in test [4] was -0.846 (inactive); in [12] it was -0.556.

For `C=C(COC)C(=O)CC[C@@H](OC(=O)c1ccccc1-c1ccccc1C(=O)O)c1cccc(OCCO)c1`, the composite z-score in test [1] was 0.147; in test [2], -0.0386; in test [3] it was 0.0203; in [5] it was 0.552; in test [6] it was -0.116; in test [7], -0.837. In addition, the composite z-score in test [8] was -0.0053; in test [9], -0.0221; in test [10] it was 1.19; in test [11], -1.75; in [13] it was 0.0941; in test [14] it was -1.17. Besides, the composite z-score is -1.09 in test [15]; -0.096 in test [16]; -0.153 in test [17]; 0.176 in test [18]; 0.671 in test [19]; 1.02 in test [20]. Further, the z-score in test [4] was 0.306 (inactive); in [12], -0.54.

Consider `COc1ccc([Si](C)(C)[C@H]2[C@H](CCO)O[C@@]3(C(=O)N(Cc4ccc(N5C(=O)c6cccc7cccc5c67)cc4)c4ccccc43)[C@@H]2C)cc1`, for which the composite z-score in test [1] is 0.706; in test [2] it was 0.147; in test [3] it was 0.742; in test [5], -0.0426; in test [6], -0.603; in [7] it was -0.482. The composite z-score in test [8] is -0.959; in [9], -0.397; in [10], 0.48; in test [11], 0.0848; in [13], -0.385; in test [14], 1.57. The composite z-score in test [15] was 1.28; in test [16], -0.129; in [17], -0.138; in test [18], 0.467; in test [19], 0.18; in [20] it was 1.05. Also, the z-score is -2.46 (inactive) in [4] and -4.78 in [12].

The values are drawn from PubChem BioAssay.
